Screening results: PubChem BioAssay, National Center for Advancing Translational Sciences (NCATS)
Shown are actives, neighbours in structure and some others; about 10% of the full set was active somewhere.
GPT2 inh: GPT2 alanine aminotransferase inhibition; Q8TD30; actives 0.25% (n = 100,000); Potency, µM (doses to about 57.7 µM), for the others: top-dose activity change, negative = inhibition, hits mostly inhibitors; Recombinant GPT2, coupled pyruvate oxidase/HRP Amplex Red fluorescence; note: % is set by controls: 0 for no effect and ±100 for the full control effect; nearly all actives have a fitted effect of over 60% in size
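GPT2 10ng/uL, a-KG 250uM, L-Ala 2mM, HEPES pH7.5 + 0.0001% Tween; 30 min RT. Then Amplex mix (PO/HRP/ThPP), 30 min RT dark, fluorescence. AOA 50uM used as positive control.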
NIH3T3 tox: NIH 3T3 cell cytotoxicity; NIH 3T3 viability, CellTiter-Glo ATP luminescence, 48-72 h; Potency, µM (top dose mostly 96.7 µM), for the others: at the highest dose activity change, negative = cytotoxicity, hits mostly inhibitors; actives 4.3% (n = 94,000); AID 1345082; note: % is set by controls: 0 for no effect and ±100 for the full control effect; nearly all actives have a fitted effect of over 55% in size
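Cytotoxicity is measured as loss of cellular ATP: NIH 3T3 cells (400/well) are exposed to compound for 48 or 72 hr at 37 °C, then CellTiter-Glo luminescence is imaged after 10 min at room temperature.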
HEK cytotox: kills HEK 293 cells. HEK 293 viability, ATP luminescence (CellTiter-Glo), 48-72 h. Potency, µM (top dose mostly 115 µM), for the others: at the top dose activity change, negative = cytotoxicity, hits mostly inhibitors. actives 6.6% (n = 94,000); note: % is set by controls: 0 for no effect and ±100 for the full control effect; nearly all actives have a fitted effect of over 60% in size
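HEK 293 cells at 250 cells/well were exposed to compounds by pintool transfer for 48 or 72 hr at 37 degree Celsius, 5% CO2. Viability was read as ATP-coupled luminescence with CellTiter-Glo after 10 min at room temperature.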
NPR1 antag: blocks ANP-stimulated signaling of human Npr1 receptor; HEK293 hNpr1 GloSensor cGMP, ANP-stimulated luminescence; Potency, µM (titrated, usually from 46.3 µM), for the others: top-dose activity change, negative = inhibition, hits mostly inhibitors; actives 1.6% (n = 76,000); AID 1347048; calls by dose curve; note: % is set by controls: 0 for no effect and ±100 for the full control effect; nearly all actives have a fitted effect of over 60% in size
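HEK293 cells stably expressing human Npr1 and cGMP GloSensor pGS-40F, loaded 2 h with 2% GloSensor reagent, given compound 30 min at room temperature. Luminescence read before and 20 min after 0.1 nM hNppA.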
FLuc inh-1: inhibitors of firefly (Photinus pyralis) luciferase. purified P. pyralis luciferase, luminescence, biochemical. actives 2.5% (n = 76,000). Potency, µM (highest dose often 115 µM), most hits filed as inhibitors. AID 1347043; note: % is set by controls: 0 for no effect and ±100 for the full control effect; nearly all actives have a fitted effect of over 65% in size
Target sequence (P08659 whole entry, looked up): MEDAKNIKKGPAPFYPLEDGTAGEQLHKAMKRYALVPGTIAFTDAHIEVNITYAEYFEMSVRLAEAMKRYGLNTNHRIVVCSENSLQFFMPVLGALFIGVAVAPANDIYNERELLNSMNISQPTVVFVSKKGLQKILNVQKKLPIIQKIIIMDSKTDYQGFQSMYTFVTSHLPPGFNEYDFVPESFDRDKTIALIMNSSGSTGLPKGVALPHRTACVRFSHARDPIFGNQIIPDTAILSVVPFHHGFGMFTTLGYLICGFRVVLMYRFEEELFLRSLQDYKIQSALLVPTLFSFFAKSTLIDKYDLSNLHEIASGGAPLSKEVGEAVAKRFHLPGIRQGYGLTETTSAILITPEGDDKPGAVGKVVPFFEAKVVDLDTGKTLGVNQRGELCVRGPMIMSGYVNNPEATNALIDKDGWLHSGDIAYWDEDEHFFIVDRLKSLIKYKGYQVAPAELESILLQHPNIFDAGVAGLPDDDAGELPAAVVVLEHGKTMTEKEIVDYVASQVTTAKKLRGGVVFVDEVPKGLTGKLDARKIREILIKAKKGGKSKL
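Purified 10nM P. pyralis luciferase with 10uM D-luciferin and 10uM ATP in 50mM Tris acetate pH 7.5, 10mM Mg acetate, 0.01% Tween-20, 0.05% BSA. qHTS titration; luminescence read by CCD imager.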
FLuc SDR no ATP: binders stabilizing firefly luciferase, without ATP; Potency, µM (titrated, usually from 32.7 µM), inactives show at the highest dose activation (signal gain), actives largely listed as activators; shares compounds with FLuc inh-1; actives 7.8% (n = 1,300); Purified FLuc-C-HiBiT, Nano-Glo HiBiT luminescence, no ATP; note: nearly all actives have a fitted effect of over 55% in size
FLuc SDR ATP: binders stabilizing firefly luciferase, plus ATP. shares compounds with FLuc inh-1. Potency, µM (top dose mostly 32.7 µM), without a hit: at the highest dose activation (gain of signal), hits mostly activators. purified FLuc-C-HiBiT + ATP, HiBiT complementation luminescence. actives 8.7% (n = 1,300);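 note: signal reports ligand binding via conformational change of the enzyme rather than luciferase catalysis; % of control where 0% means no effect; nearly all actives have a fitted effect of over 55% in size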
FLuc inh-2: blocks firefly luciferase enzymatic activity; shares compounds with FLuc inh-1; purified FLuc-C-HiBiT enzyme, luciferin luminescence; Potency, µM (series often up to 32.7 µM), inactives show at the top dose activity change, negative = inhibition, most hits filed as inhibitors; actives 42% (n = 1,300); note: % is set by controls: 0 for no effect and ±100 for the full control effect; nearly all actives have a fitted effect of over 70% in size
An asterisk follows results filed as active; i = inactive; ? = inconclusive; · = no result given; [ ] = remark or other dose. Unless noted, calls come from the whole dose curve; as a rule, active = well fitted curve in the direction sought with a large enough effect; inconclusive = small, poorly fitted or top-dose-only effect, or another doubt; inactive = no such curve, though single readings can be large; an effect the other way counts as inactive or inconclusive. Potency is the fitted concentration of half-maximal effect.

SMILES	GPT2 inh	NIH3T3 tox	HEK cytotox	NPR1 antag	FLuc inh-1	FLuc SDR no ATP	FLuc SDR ATP	FLuc inh-2
O=C(Nc1cccc(C(F)(F)F)c1)c1ccccc1NCc1ccncc1	-2%	·	·	·	·	·	·	·
COCCNC(=O)c1coc(COc2ccc3c(c2)C(c2ccc(C)cc2)N(C(=O)C2CC2)CC3)n1 (configuration not stated)	i	?	25µM*	2%	i	·	·	·
CCc1cccc(NC(=O)C2CCN(C(=O)c3ncn4c3COC(c3ccccc3)C4)CC2)c1 (configuration not stated)	i	-3%	-14%	?	3.5µM*	13%	1.2µM*	1.8µM*
CC(C)c1nc(N(C)Cc2cc(-c3cccnc3)no2)c2cnn(C)c2n1	i	?	?	-4%	i	·	·	·
Cc1ccc(S(=O)(=O)N2CCN(C3CCN(Cc4ccccn4)C3=O)CC2)cc1F (configuration not stated)	-24%	-20%	-27%	0%	i	·	·	·
O=C(Cc1cccc(F)c1)N1CC(Oc2ccc(-c3nc(-c4ccccc4)no3)cc2)C1	i	-13%	?	7.9µM*	2µM*	13%	15%	?
Clc1ccc(-n2ncc3c(NC4CCCC4)ncnc32)cc1	·	·	·	·	·	?	?	1.2µM*
Cc1cccc(-c2nc3ccc(C(=O)N(C)C)cc3o2)n1	2%	?	?	·	·	·	·	·
CCC(C)NC(=O)CN1C(=O)NC2(CCC(C)CC2)C1=O (configuration not stated)	4%	-1%	7%	1%	i	·	·	·
C=CCN1Cc2cc(F)ccc2N(CC(O)Cc2ccccc2)CCC1=O (configuration not stated)	·	-28%	?	·	·	·	·	·
CC(C)C[C@@H]1N[C@H](C(=O)N2CCOCC2)Cc2cn(Cc3nccn3C)c3cccc1c23	2%[88.5 µM]	-30%[174 µM]	-19%[172 µM]	4%[70.6 µM]	i	·	·	·
CN(C)c1ccc(-c2noc([C@@H]3CCCN3Cc3cnc4ccccc4c3)n2)cn1	?	?	?	14µM*	14µM*	14%[49.3 µM]	11%[49.3 µM]	-2%[49.3 µM]
CC(CCc1ccc(O)cc1)N1CCOc2c(O)cc(-c3nc4ccccc4s3)cc2C1 (configuration not stated)	·	·	·	·	·	14%	12%	-8%
O=C(Nc1ccc(Oc2ccccc2)cc1)N[C@H]1CO[C@H]2[C@@H]1OC[C@H]2OC(=O)Nc1cccc(C(F)(F)F)c1	-9%	-34%	-32%	-15%	i	·	·	·
Nc1ncnc2c1ncn2[C@@H]1O[C@H](CO)[C@@H](O)[C@@H]1O	i	·	·	·	·	11%	11%	-9%
COC(=O)N1CCN(Cc2ccccc2-c2cccnc2)CC1	-9%[88.5 µM]	?	?	·	·	·	·	·
COc1ccc(C(OC2OC(CO)C(O)C(O)C2O)C(C)O)cc1 (configuration not stated)	i	·	·	·	·	·	·	·
O=C(NC1CCCC1)N1CC(Oc2cccc(-c3nc(-c4ccccc4)no3)c2)C1	i	?	?	1%	i	·	·	·
COc1cccc(C(=O)Nc2ccc(-c3nc4ccccc4s3)cc2Cl)c1	·	·	·	·	·	14%	9%	-1%
O=C(NCCc1ccccc1F)c1nc2sccn2c1-c1ccccc1	i	?	?	·	·	·	·	·
CCc1nc2c(c(-c3ccc(O)cc3)n1)CN(Cc1ccccc1)CC2	-12%[88.5 µM]	?	?	-3%[70.6 µM]	i	·	·	·
Cc1c(-c2ccccc2F)[nH]c2ccc(CNC(=O)C3C=CCN3)cc12 (configuration not stated)	0%	?	?	-23%	10µM*	19%	13%	?
CNC(=O)c1ccc(CNc2cc(C3CC(O)C3)nc(N)n2)o1 (configuration not stated)	i	-7%	i	2%	i	·	·	·
